Pf Dd2 growth = inhibitors of Plasmodium falciparum Dd2 growth. P. falciparum Dd2 growth, SYBR Green, 72 h. hit rate 4.3% among 120,000. Potency, µM (series often up to 28.9 µM), for inactives: at the top dose activity, negative = inhibition, usual class: inhibitors; active means well fitted inhibition curve with a large enough effect;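 further: plate controls were DMSO vehicle for no effect and reference drug for full effect; nearly all actives have a fitted effect of over 65% in size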
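Readout: SYBR Green fluorescence, 485 nm excitation, 535 nm emission, after ~16 h lysis at 37C. Before that, Dd2-infected red cells (2.5% hematocrit) grew 72 h with compound, 29 uM top final concentration.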
* marks the source's active call; other numbers are inactive results; i = inactive; [ ] = dose if it differs, or a comment. The sample as a whole holds a higher share of hits than the screen did. Potency means the concentration at half of the fitted maximal effect.

SMILES | Pf Dd2 growth
Cc1cccc(NC(=O)C2c3ccccc3C(=O)N(CC(C)C)C23CCCC3)n1 (configuration not stated) | 3.5µM*
COc1ccc(NC(=O)Cn2cc(S(=O)(=O)N3CCC(C)CC3)c3ccccc3c2=O)cc1Cl | -17%
CC(C)n1cnnc1CC1CCN(S(=O)(=O)Cc2ccccc2)C1 (configuration not stated) | -2%
CCCn1cnnc1-c1nc2c([nH]1)CC(c1ccccc1OC)CNC2=O (configuration not stated) | -10%
COc1ccc(CN2C[C@H]3CN(Cc4ccc([N+](=O)[O-])cc4)CCN3C2=O)cc1 | 20%[44.1 µM]
Cc1nn(C)c(C)c1S(=O)(=O)N1CCC(c2noc(C3CC3)n2)C1 (configuration not stated) | 30%[5.79 µM]
O=C1NC(=NC2CCCCC2)C2(CCN(Cc3cccnc3)CC2)N1c1cc(F)cc(F)c1 | 43%
CC(=O)Nc1ccc([C@H]2OCC(=O)N[C@@H]2CO)cc1 | -12%[44.1 µM]
CC1(C)C(=O)N(CC(=O)Nc2ccc(Cl)cc2)c2ccccc21 | 13%
COc1cccc(NC(=O)C2CCCN(S(=O)(=O)c3c(C)nn(C)c3C)C2)c1 (configuration not stated) | -5%
CCC(C)NC(=O)C1COC2(CCN(C(=O)c3cccc(C)c3)CC2)N1C(=O)c1ccc(OC)cc1 (configuration not stated) | i
Cc1ccc(N2C(=O)c3n[nH]c(C)c3C2c2ccccc2Cl)cc1 (configuration not stated) | 6%
COc1ccccc1Cc1nc(-c2nnn3c2COC(c2ccc(C)cc2)C3)no1 (configuration not stated) | 7.9µM*
O=C(Nc1ccc(Br)c(F)c1)c1cnc(-c2ccccc2)nc1-c1ccncc1 | -15%
Cc1ncc(CO)c(CN2CCCC23Cc2ccccc2CNC3=O)c1O (configuration not stated) | 0%
Cc1ncc2c(n1)C[C@@H]1CC[C@H]2N1C(=O)Nc1ccc(C)c(F)c1 | 7%
Cc1nn2c(=O)cc(COC(=O)c3ccc(C(C)(C)C)cc3)nc2s1 | 18%
CC(C)c1ccc(CC(=O)N2CCCc3ncc(C(=O)NCCN4CCCC4)cc32)cc1 | -7%[44.1 µM]
COc1ccc(-c2nc(CN3CCC(C(=O)NCCCN4CCN(c5ccccc5F)CC4)CC3)c(C)o2)cc1OC | 10µM*
CCc1ccc(C(=O)c2cnc3ccc(C)cc3c2S(=O)(=O)c2ccc(OC)cc2)cc1 | 11µM*
COc1cccc(CN2CC3(C2)NC(=O)c2ccccc2O3)c1 | -4%[44.1 µM]
COc1ccccc1N1CCN(CC(O)COc2ccc(Cl)c(C)c2)CC1 (configuration not stated) | 56%
O=C(Cc1n[nH]c(=O)c2ccccc12)NC1CCCc2c1[nH]c1ccccc21 (configuration not stated) | -17%
Cc1cc(C)cc(C(=O)N2CCN(c3cc(-c4ccc(Cl)cc4)[nH]n3)CC2)c1 | -5%
COCCNC(=O)C[C@@H]1O[C@H](Cn2cc(CN(C)Cc3ccccc3)nn2)[C@@H](O)[C@H]1O | i
SMILES | Pf Dd2 growth
COc1ccc(-c2n[nH]c3c2CC(=O)N(CCOc2ccccc2)C3)cc1F | -16%[44.1 µM]
COc1ccc(N2C(=O)CCSC23C(=O)N(Cc2ccc(F)cc2)c2ccccc23)cc1Cl (configuration not stated) | 11µM*
Cn1cccc1CN1CCC(C2CCN(S(C)(=O)=O)CC2)C1 (configuration not stated) | i
Cc1cccc(NC(=O)N2CCC(CC(=O)NC3CC3)C2)c1 (configuration not stated) | -20%
CC(C)C(NS(=O)(=O)c1cccc2cccnc12)C(=O)Nc1ccc(OC(F)(F)F)cc1 (configuration not stated) | 10µM*
CNCC(=O)N1CCC(n2nccc2NC(=O)Nc2ccccc2Cl)CC1 | -5%
COc1ccc2nc(N(Cc3cccnc3)C(=O)CCc3ccccc3)sc2c1 | 1µM*
CCCCN(Cc1ccc(S(=O)(=O)NC)cc1)Cc1ccco1 | -9%
COCCn1nc2n(c1=O)CCN(C(=O)c1ncccc1C)CC2 | i
Cc1ccc(-c2nnc(Nc3cccc(O)c3)c3ccccc23)cc1S(=O)(=O)N1CCN(C)CC1 | 10µM*
COc1cccc(CCC(=O)N2CCC3(CC2)N=C(c2ccccc2)NO3)c1 | 11µM*
Cc1ccc(Cn2c(C(=O)Nc3cccc(Cl)c3)cc3sccc32)cc1 | -24%
O=C(Cn1nc2c(cc1=O)CCCC2)N1CCN(Cc2ccccc2Cl)CC1 | -3%
CCOc1ccc(-c2cn3c(n2)sc2cc(C(=O)NCCCN4CCCCCC4)ccc23)cc1 | 2.2µM*
O=C(O)COc1ccc(-c2nccc3c2C(=O)N(Cc2cccc(C(F)(F)F)c2)CC(COc2ccc(OC(F)(F)F)cc2)O3)cc1 (configuration not stated) | i
COCCCNC(=O)[C@@H]1Cc2cn(Cc3cc(C)on3)c3cccc(c23)[C@H](CC(C)C)N1 | i
Cc1noc(-c2cn(C3CCN(C(=O)c4ccc(F)cc4Cl)CC3)nn2)n1 | i
C=CCn1cc2c3c(cccc31)[C@H](CC(C)C)N[C@H](C(=O)NCc1ccccc1OC)C2 | -9%[44.1 µM]
CCCn1nccc1S(=O)(=O)N1CCc2nc(-c3ccccc3)[nH]c2C1 | -22%
CN1C(=O)C2(CCN(C(=O)Nc3ccccc3F)C2)c2ccccc21 (configuration not stated) | i
COc1ccc(S(=O)(=O)N(CC(=O)NCCSc2ccc(C)cc2)c2ccc(C)cc2)cc1 | -3%
O=C(O)c1cccc2c1CCN2C(=O)Nc1ccc(F)cc1 | 13%
O=C(NCC1CC1)C1Cn2cccc2C(=O)N1Cc1ccccc1 (configuration not stated) | -21%
CCOC(=O)Cn1c(=O)n(-c2cccc(Cl)c2)c2nc(-c3ccccc3Cl)nc(C(N)=O)c21 | 10µM*
CC(C)c1noc(-c2ccn3c(CNC(=O)Cc4ccccc4Cl)nnc3c2)n1 | 5µM*
SMILES | Pf Dd2 growth
COc1ccc(-c2ccc3c(c2)C(=O)N2CCN(C(=O)CC(C)(C)C)C[C@@H]2C(=O)N3)cc1 | i
COc1cc(NC(=O)NC(C)c2c(-n3cccc3)sc3c2CCCC3)cc(OC)c1OC (configuration not stated) | -17%
Cc1ccc(Nc2c3c(nc4nncn24)CCC3)cc1 | i
O=C(c1ccccc1F)N1CCC2(C1)C(=NC1CCCCC1)NC(=O)N2c1cc(F)cc(F)c1 (configuration not stated) | -4%
FC(F)(F)c1cccc(Nc2cnc3ccc(-n4ccnc4)nn23)c1 | i
O=Cc1ccc(-c2ccc(C(=O)O)cn2)cc1 | 10%[44.1 µM]
CN(C(=O)CSc1nc2ccc(NC(=O)c3ccccc3F)cc2s1)c1ccccc1 | -24%
Cc1noc(C)c1-c1cc(-c2cccc(N3CCOCC3)c2)cn2cncc12 | 6.3µM*
Cc1ccc(CSC2=Nc3ccccc3C3=NC(CC(=O)NCc4cccs4)C(=O)N23)cc1 (configuration not stated) | 3.2µM*
Cc1ccc(C2(O)CCN(C(=O)c3ccc4ncccc4c3)CC2)nc1 | 4µM*

Compound activity (PubChem BioAssay)
